Measured values from a collection of fitness landscapes (doi:10.1016/j.celrep.2020.107928).
In all, about 81,000 sequences were measured (“one-hybrid fitness for binding parS DNA”: median about -0.17, highest 2% from about 0.51 on). Shown is part of a subset that was picked to be rich in the highest values.

B1: Caulobacter ParB omega fusion; a variant is named by its letters at X, in order, B8GW30 (parent)
chain: MESVVVGEPGMSEGRRGLGRGLSALLGEVDAAPAQAPGEQLGGSREAPIEILQRNPDQPRRTFREEDLEDLSNSIREKGVLQPILVRPSPDTAGEYQIVAGERAWRAAQRAGLKTVPIMVRELDDLAVLEIGIIENVQRADLNVLEEALSYKVLMEKFERTQENIAQTIGKSXSHVANXMRLLXLPDEVQSYLVSGELTAXHARAIAAAADPVALAKQIIEGGLSVRETEALARKAPNLSAGKSKGGRPPRVKDTDTQALESDLSSVLGLDVSIDHRGSTGTLTITYATLEQLDDLCNRLTRGI

Variants of: B1
Experiment: one-hybrid fitness for binding parS DNA (scaled: cognate 1, non-cognate 0); higher = stronger binding
Conditions: with parS DNA site
In short: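 Pre- and post-selection plasmids were Illumina-sequenced, three replicate libraries were pooled, and any variant with under 10 reads was removed. The libraries were Caulobacter ParB with four specificity codons randomised, selected in E. coli USO through a HIS3 reporter whose site is 19 bp from the promoter. Cells grew 48 hours at 37°C on M9 without histidine, with 0.1 mM IPTG and 5 mM 3-AT. Fitness is the log change in variant-to-wild-type read ratio, rescaled against cognate and non-cognate.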

| Variant | one-hybrid fitness for binding parS DNA |
| --- | --- |
| LAGY | ≤ 0.2 |
| QVDH | ≤ 0.2 |
| IRKY | ≤ 0.2 |
| FNNR | ≤ 0.2 |
| TAFI | ≤ 0.2 |
| QSRA | ≤ 0.2 |
| TERS | ≤ 0.2 |
| APMD | ≤ 0.2 |
| RKQN | 0.3 |
| RLQH | 0.324 |
| RLQP | 0.206 |
| RLQS | 1 |
| RKQS | 0.793 |
| RKQD | ≤ 0.2 |
| ERKR | ≤ 0.2 |
| LEPN | ≤ 0.2 |
| CCRD | ≤ 0.2 |
| QNCR | ≤ 0.2 |
| RQVG | 0.88 |
| RQKH | 0.269 |
| RQVK | ≤ 0.2 |
| RQKN | 0.433 |
| RQVQ | ≤ 0.2 |
| RQKG | 0.939 |
| WNHS | ≤ 0.2 |

| Variant | one-hybrid fitness for binding parS DNA |
| --- | --- |
| KAIM | ≤ 0.2 |
| IGNS | ≤ 0.2 |
| NFGS | ≤ 0.2 |
| GEDR | ≤ 0.2 |
| QFAT | ≤ 0.2 |
| GTTA | ≤ 0.2 |
| ATEM | ≤ 0.2 |
| RTYM | 0.341 |
| RTVM | 0.315 |
| RTRM | 0.517 |
| RTDM | 0.289 |
| RSKM | 0.378 |
| RTKM | 0.594 |
| TLKA | ≤ 0.2 |
| TQQG | ≤ 0.2 |
| HCKF | ≤ 0.2 |
| YAFG | ≤ 0.2 |
| KYYR | ≤ 0.2 |
| ILTL | ≤ 0.2 |
| RHSS | 0.912 |
| RCSS | 0.978 |
| RHSP | ≤ 0.2 |
| RISS | 0.992 |
| RCSD | ≤ 0.2 |
| RISN | 0.454 |

| Variant | one-hybrid fitness for binding parS DNA |
| --- | --- |
| RMSS | 0.977 |
| RMSH | ≤ 0.2 |
| RPSS | ≤ 0.2 |
| RHSN | 0.379 |
| RMSD | ≤ 0.2 |
| RISD | ≤ 0.2 |
| AKPM | ≤ 0.2 |
| LGTM | ≤ 0.2 |
| TQKH | ≤ 0.2 |
| LPSR | ≤ 0.2 |
| NDSK | ≤ 0.2 |
| CAPL | ≤ 0.2 |
| RWPN | ≤ 0.2 |
| SQSF | ≤ 0.2 |
| PHLE | ≤ 0.2 |
| GVSS | ≤ 0.2 |
| LVRT | ≤ 0.2 |
| FMSD | ≤ 0.2 |
| FMSS | ≤ 0.2 |
| RKSP | ≤ 0.2 |
| RASN | 0.435 |
| RKSS | 0.811 |
| RFSS | 1.01 |
| RKSN | 0.296 |
| RFSP | ≤ 0.2 |

| Variant | one-hybrid fitness for binding parS DNA |
| --- | --- |
| RFSH | ≤ 0.2 |
| FMSQ | 0.554 |
| RASS | 1 |
| RASH | 0.225 |
| IYTS | ≤ 0.2 |
| TWRH | ≤ 0.2 |
| GPLA | ≤ 0.2 |
| YVAM | ≤ 0.2 |
| RYVW | 0.209 |
| HRKW | ≤ 0.2 |
| RSSD | ≤ 0.2 |
| RSSS | 0.99 |
| RSSP | ≤ 0.2 |
| YNTS | ≤ 0.2 |
| RCGT | 0.882 |
| RDGT | ≤ 0.2 |
| RPGT | ≤ 0.2 |
| REGT | 0.201 |
| RGGT | 0.493 |
| RSGT | 0.91 |
| TFAS | ≤ 0.2 |
| AMCN | ≤ 0.2 |
| LFSE | ≤ 0.2 |
